Reference: PubChem BioAssay AID623870 (Broad Institute, 2012)
In all, about 390,000 compounds went through this assay and about 2,600 (0.67%) were called active. Only a selection was taken, and actives are over-represented in it overall. A number with no mark means an inactive call.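 Rule for the calls: active = mean inhibition of replicates at least 50% and at least half of replicates each reaching 50%; inconclusive = half or more replicates reach 50% but mean below 50%; inactive = the rest.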

Each molecule was assayed against Transforming acidic coiled-coil-containing protein 3 (Homo sapiens) (UniProt Q9Y6A5) (assay: disruptors of ARNT/TACC3 protein interaction, primary screen, biochemical, AlphaScreen, single concentration (AID 623870;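 note: 0% = complete ARNT plus TACC3 wells and 100% = ARNT alone without TACC3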)). Conditions: AlphaScreen His-ARNT PAS-B/GST-TACC3 binding, luminescence; at 9.99 µM; stronger effect = higher value; TACC3 fragment carries E629A point mutation.

Question: With `CCCNC(=O)[C@H]1[C@H](CO)[C@H]2Cn3c(ccc(C4=CCCC4)c3=O)[C@H]2N1C(=O)CC` as the molecule, how does the inhibition read?
Answer: -1.64%

Question: How did the inhibition turn out when `COc1c(O)cc2oc(-c3ccc(O)c(O)c3)cc(=O)c2c1O` was run?
Answer: 36.8% (active)

Question: With `Cc1oc2c(C)c3oc(=O)c(CC(=O)N[C@@H](CC(C)C)C(=O)N[C@@H](Cc4ccccc4)C(=O)O)c(C)c3cc2c1C` as the molecule, how does the inhibition read?
Answer: 2.61%

Question: `Oc1ccc(Br)cc1/C=N/Nc1ccccn1` was tested. Which inhibition did it give?
Answer: 44.2% (active)

Question: Which inhibition does the source give for `C[C@@H]1CCCCO[C@H](CN(C)C(=O)CCC(F)(F)F)[C@H](C)CN([C@H](C)CO)C(=O)c2cc(NC(=O)NC3CCCCC3)ccc2O1` here?
Answer: -7.47%

Question: `CN1c2ccc(-c3cccc(C#N)c3)cc2[C@H]2[C@H](CCN2S(=O)(=O)c2cccc(F)c2)[C@@H]1CO` was tested. Which inhibition did it give?
Answer: -10.1%

Question: For `COc1ccc(-c2ccc3c(c2)[C@H]2[C@H](CCN2S(=O)(=O)c2ccccc2F)[C@H](CO)N3)cc1`, which inhibition is on record?
Answer: -0.779%

Question: For `CC1=NNC(=O)C1CC(=O)N/N=C/c1ccncc1` (centres undefined), which inhibition is on record?
Answer: 3.25%

Question: For `COc1ccccc1NC(=O)N(C)C[C@@H]1Oc2ncc(C#CCC(C)C)cc2C(=O)N([C@@H](C)CO)C[C@@H]1C`, which inhibition is on record?
Answer: -5.04%

Question: For `COCC#Cc1cnc2c(c1)C(=O)N([C@@H](C)CO)C[C@@H](C)[C@@H](CN(C)C(=O)Nc1ccc(OC)cc1)O2`, which inhibition is on record?
Answer: 4.88%

Question: `COc1cccc(S(=O)(=O)N[C@H]2CC[C@H](CCN)O[C@H]2CO)c1` was tested. Which inhibition did it give?
Answer: 0.015%

Question: For `Cc1ccc(CC2CC(=O)N(c3nc(C)cc(C)n3)C2=O)cc1` (centres undefined), which inhibition is on record?
Answer: -8.57%

Question: `Cc1noc(C)c1NC(=O)N[C@H]1C=C[C@@H](CC(=O)Nc2ccccc2)O[C@H]1CO` was tested. Which inhibition did it give?
Answer: -3.76%

Question: How did the inhibition turn out when `O=C(NC1=CC(=O)c2ccccc2C1=O)c1ccccc1` was run?
Answer: 2.4% (active)

Question: With `COc1cc(C2C(C#N)=C(N)Oc3n[nH]c(-c4ccccn4)c32)cc(OC)c1OC` (centres undefined) as the molecule, how does the inhibition read?
Answer: 71.4% (active)

Question: For `N#CC1=C(N)Oc2c(ccc3cccnc23)C1c1ccncc1` (centres undefined), which inhibition is on record?
Answer: 71.2% (active)

Question: `Cc1cccc(NC(=O)C(C)N2C(=O)C3C4CC(C(Br)C4Br)C3C2=O)c1` (centres undefined) was tested. Which inhibition did it give?
Answer: 5.02%

Question: `CCc1cccc(NC(=O)COC(=O)c2cc(=O)c3ccccc3o2)c1` was tested. Which inhibition did it give?
Answer: -1.51%

Question: How did the inhibition turn out when `COc1ccc(NC(=O)O[C@@H](c2ccc(OCCO)cc2)[C@@H](C)CCO)cc1` was run?
Answer: -10.6%

Question: With `COc1ccccc1-c1ccc([C@@H]2[C@@H](CO)N3CCCCN(C(=O)c4ccncc4)C[C@@H]23)cc1` as the molecule, how does the inhibition read?
Answer: -0.716%

Question: How did the inhibition turn out when `COCC(=O)N1[C@H](CNC(=O)c2ccccn2)[C@H](c2ccccc2)[C@@H]1CO` was run?
Answer: 0.322%

Question: For `COc1cccc(C(=O)Nc2ccc3c(c2)C(=O)N(C)[C@@H]2CC[C@H](CC(=O)NCC4CC4)O[C@@H]2CO3)c1`, which inhibition is on record?
Answer: -14.2%

Question: For `Cc1ccsc1/C=N/NC(=O)Cc1cc(=O)[nH][nH]1`, which inhibition is on record?
Answer: 1.12%

Question: Which inhibition does the source give for `COc1ccccc1NC1=NC(c2ccc(Cl)cc2)N=C(N)N1` (centres undefined) here?
Answer: -1.44%

Question: For `CN(c1ccc(C(=O)N2CCc3ccccc3C2)cc1)S(C)(=O)=O`, which inhibition is on record?
Answer: 54% (active)

Question: Which inhibition does the source give for `CCCC(=O)Nc1ccc2c(c1)OC[C@H](C)N(CCC)C[C@@H](C)[C@@H](OC)CN(C)C2=O` here?
Answer: 1.16%

Question: With `CC1=NNC(=O)C1CCC(=O)N/N=C\c1cccc(Cl)c1` (centres undefined) as the molecule, how does the inhibition read?
Answer: 4.23%

Question: How did the inhibition turn out when `Cc1noc(C)c1S(=O)(=O)N(C)C[C@H]1OCCCC[C@H](C)Oc2ccc(NS(=O)(=O)c3ccccc3)cc2C(=O)N([C@H](C)CO)C[C@@H]1C` was run?
Answer: -5.63%

Question: With `O=c1/c(=C/c2ccc(CNS(=O)(=O)c3ccccc3)o2)sc2n1CCN=2` as the molecule, how does the inhibition read?
Answer: 40.1%

Question: How did the inhibition turn out when `CCCNC(=O)N(C)C[C@@H]1Oc2ncc(C#CCc3ccccc3)cc2C(=O)N([C@@H](C)CO)C[C@H]1C` was run?
Answer: -5.08%

Question: For `CCC(=O)N1C[C@H](C)[C@H](OC)CN(C)C(=O)c2ccc(NS(C)(=O)=O)cc2OC[C@H]1C`, which inhibition is on record?
Answer: 0.229%

Question: How did the inhibition turn out when `Nc1nnnn1/N=C/c1cccs1` was run?
Answer: 3.88%

Question: For `ON=C1/C(=N\O)CC2(C/C1=N/O)OCCO2`, which inhibition is on record?
Answer: 59% (active)

Question: `Cc1ccccc1NC(=O)CSc1ccc2nnc(-c3ccccn3)n2n1` was tested. Which inhibition did it give?
Answer: 48% (active)

Question: `COc1ccc(S(=O)(=O)N2CCCCN3[C@H](CO)[C@H](c4ccc(C5=CCCCC5)cc4)[C@@H]3C2)cc1` was tested. Which inhibition did it give?
Answer: -0.894%

Question: Which inhibition does the source give for `Cc1ccccc1CSc1nnc(-c2ccccn2)n1N` here?
Answer: 54.4% (active)

Question: `Fc1ccccc1/C=N/Nc1cc(N2CCCCC2)ncn1` was tested. Which inhibition did it give?
Answer: 22.7%

Question: For `CO[C@H]1CN(C)C(=O)c2ccc(NC(=O)C3CC3)cc2OC[C@H](C)N(CCc2ccccc2)C[C@H]1C`, which inhibition is on record?
Answer: -7.12%

Question: How did the inhibition turn out when `C[C@H](CO)N1C[C@H](C)[C@@H](CN(C)C)Oc2ccc(NS(=O)(=O)c3cccs3)cc2C1=O` was run?
Answer: -4.47%

Question: `CC(C)CC#Cc1cnc2c(c1)C(=O)N([C@H](C)CO)C[C@H](C)[C@H](CN(C)C(=O)Nc1ccccc1F)O2` was tested. Which inhibition did it give?
Answer: -1.64%

Question: For `Nc1nnnn1/N=C/c1cccc(Br)c1`, which inhibition is on record?
Answer: 3.65%

Question: With `C[C@@H]1CN([C@H](C)CO)C(=O)Cc2cc(NC(=O)Nc3cccc4ccccc34)ccc2O[C@@H]1CN(C)Cc1ccc(C(=O)O)cc1` as the molecule, how does the inhibition read?
Answer: -8.02% (active)

Question: With `Cc1ccc(S(=O)(=O)Nc2ccc3c(c2)C(=O)N([C@H](C)CO)C[C@H](C)[C@H](CN(C)C(=O)Nc2ccc4c(c2)OCO4)OCCCC[C@@H](C)O3)cc1` as the molecule, how does the inhibition read?
Answer: -0.754%

Question: `O=C(O)c1ccc2c3c(cccc13)C(=O)N(OS(=O)(=O)c1ccccc1)C2=O` was tested. Which inhibition did it give?
Answer: 67.5% (active)

Question: Which inhibition does the source give for `CC=Cc1ccc2n(c1=O)C[C@@H]1[C@@H](CO)[C@H](C(=O)NCC3CC3)[C@H]2N1C(=O)c1ccccc1` (mixture of isomers) here?
Answer: -1.91%

Question: How did the inhibition turn out when `COc1ccccc1NC(=O)N[C@H]1CC[C@@H](CC(=O)N[C@@H](C)c2ccccc2)O[C@H]1CO` was run?
Answer: -7.69%

Question: With `COC1=C(N2CCOCC2)C(=O)c2ccccc2C1=O` as the molecule, how does the inhibition read?
Answer: 60.4% (active)

Question: Which inhibition does the source give for `COCCNC(=O)C[C@H]1CC[C@@H]2[C@@H](COc3ccc(NC(=O)C4CCOCC4)cc3C(=O)N2C)O1` here?
Answer: -6.26%

Question: For `CCCNC(=O)N1C[C@@H](O)COC[C@H]2O[C@H](CC(=O)NCCCN3CCOCC3)CC[C@@H]21`, which inhibition is on record?
Answer: -6.54%

Question: How did the inhibition turn out when `O=[N+]([O-])c1cc(Cl)cc(/C=N/NC(=S)Nc2cc(S(=O)(=O)N3CCOCC3)ccc2Cl)c1O` was run?
Answer: 41.4%

Question: Which inhibition does the source give for `COc1ccc(S(=O)(=O)N(C)C[C@H]2Oc3ccc(NC(=O)CCC(F)(F)F)cc3CC(=O)N([C@H](C)CO)C[C@@H]2C)cc1` here?
Answer: 14.1%

Question: `Cc1noc(C)c1NC(=O)Nc1ccc2c(c1)C(=O)N([C@@H](C)CO)C[C@H](C)[C@H](CN(C)S(=O)(=O)c1cn(C)cn1)OCCCC[C@@H](C)O2` was tested. Which inhibition did it give?
Answer: -9.38%

Question: With `Cc1nc2ccccc2c(=O)n1-c1ccc(NS(=O)(=O)c2ccc(F)cc2F)cc1` as the molecule, how does the inhibition read?
Answer: -1.59%

Question: For `O=C(NCCCc1ccccc1)C(=O)NCC1OCCN1S(=O)(=O)c1ccccc1` (centres undefined), which inhibition is on record?
Answer: 0.478%

Question: How did the inhibition turn out when `Cc1ccc(S(=O)(=O)n2oc(=O)c(C3CCCCC3)c2N)cc1` was run?
Answer: 64.1% (active)

Question: `O=C(O)c1ccc(/C=N/Nc2nc(N3CCCCC3)nc(N3CCCCC3)n2)cc1` was tested. Which inhibition did it give?
Answer: 45% (active)

Question: `COCC(=O)N1C[C@@H](C)[C@H](OC)CN(C)C(=O)c2ccc(NC(=O)c3ccc(OC)cc3)cc2OC[C@@H]1C` was tested. Which inhibition did it give?
Answer: -7.16%

Question: Which inhibition does the source give for `O=C(C[C@@H]1CC[C@@H]2[C@H](COC[C@@H](O)CN2Cc2ccc(F)cc2)O1)NCc1ccncn1` here?
Answer: -1.34%

Question: For `CN1[C@@H]2c3ccc(-c4cccc(F)c4)c(=O)n3C[C@@H]2[C@@H](CO)[C@@H]1C(=O)NC1CCC1`, which inhibition is on record?
Answer: -9.74%

Question: With `CCCC(=O)Nc1ccc2c(c1)C(=O)N(C)C[C@@H](OC)[C@@H](C)CN(Cc1cncnc1)[C@@H](C)CO2` as the molecule, how does the inhibition read?
Answer: -2.89%

Question: How did the inhibition turn out when `C[C@@H]1CN([C@H](C)CO)C(=O)c2cccc(NS(=O)(=O)c3cccs3)c2O[C@@H]1CN(C)C(=O)Nc1cccc2ccccc12` was run?
Answer: 26.7%

Question: With `O=C(Nc1nnc(C2=COCCO2)o1)c1ccc([N+](=O)[O-])s1` as the molecule, how does the inhibition read?
Answer: 32.6%

Question: Which inhibition does the source give for `COc1ccc(S(=O)(=O)N(C)C[C@@H]2Oc3ncc(C#Cc4ccc(F)cc4)cc3C(=O)N([C@H](C)CO)C[C@@H]2C)cc1` here?
Answer: -1.03%

Question: For `Cc1ccccc1NC(=O)CSC1=NCCN1`, which inhibition is on record?
Answer: -6.23%

Question: `COc1ccccc1C1C(C#N)=C(N)Oc2c1c(-c1ccccc1)nn2-c1ccccc1` (centres undefined) was tested. Which inhibition did it give?
Answer: 2.34%

Question: With `CCN(C(=O)Cc1nc(N)n[nH]1)C1(C(=O)Nc2ccccc2)CCCCC1` as the molecule, how does the inhibition read?
Answer: 73.1% (active)

Question: With `O=C(O)C[C@@H]1C[C@@H]2c3cc(NC(=O)Nc4ccccc4)ccc3O[C@@H]2[C@H](CO)O1` as the molecule, how does the inhibition read?
Answer: -4.96%

Question: With `CCOC(=O)N1CCN(C(=O)C(C)NC(=O)c2ccco2)CC1` (centres undefined) as the molecule, how does the inhibition read?
Answer: -22%

Question: With `COC(=O)[C@@H]1[C@@H](CO)[C@@H]2Cn3c(ccc(C4=CCCC4)c3=O)[C@@H]2N1Cc1cncnc1` as the molecule, how does the inhibition read?
Answer: -4.04%
